Test results: PubChem BioAssay
Inconclusive results are not listed. Active and inactive are the calls of the source.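 Rule for the calls, unless noted: active = normalized viability below 100% at a tested concentration; inactive = the rest.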

What was measured:
[1] = growth inhibition of DIPG glioma cells, dose response, cell-based, SU-DIPG-XIII, MIPE4.0, CellTiter-Glo, qHTS (AID 1347061; cut-off not given, nearly all actives have AC50 up to about 37 µM;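 note: cells exposed to compound for 48 hours before readout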); settings: SU-DIPG-XIII viability, CellTiter-Glo ATP luminescence
[2] = growth inhibition of DIPG glioma cells, dose response, cell-based, JHH-DIPG-1, MIPE4.0, CellTiter-Glo, qHTS (AID 1347062; cut-off not given, nearly all actives have AC50 up to about 27 µM;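 for AC50: cells exposed to compound for two days before readout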); settings: JHH-DIPG-1 viability, CellTiter-Glo ATP luminescence
[3] = growth inhibition of DIPG glioma cells, dose response, cell-based, SU-DIPG-IV, MIPE4.0, CellTiter-Glo, qHTS (AID 1347063; cut-off not given, nearly all actives have AC50 up to about 30 µM;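 note: compound exposure lasted 48 hours before the viability readout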); settings: SU-DIPG-IV viability, CellTiter-Glo ATP luminescence
[4] = growth inhibition of DIPG glioma cells, dose response, cell-based, SU-DIPG-XIII, MIPE5.0, CellTiter-Glo, qHTS (AID 1347064; cut-off not given, nearly all actives have AC50 up to about 23 µM;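 for AC50: cells exposed to compound for 48 hours before the viability read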); settings: SU-DIPG-XIII viability, CellTiter-Glo ATP luminescence
[5] = viability loss in pontine glioma line – cell-based, SU-DIPG-XXV, MIPE5.0, CellTiter-Glo, qHTS, dose response (AID 1347065; cut-off not given, nearly all actives have AC50 up to about 26 µM;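 note: cells exposed to compound for 48 hours before ATP readout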); settings: CellTiter-Glo ATP luminescence
[6] = SU-DIPG-VI glioma cell viability, MIPE4.0 library, CellTiter-Glo luminescence, qHTS (AID 1347066; cut-off not given, nearly all actives have AC50 up to about 30 µM;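 note: cells exposed to compound for 48 hours before readout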); settings: CellTiter-Glo ATP luminescence
[7] = JHH-DIPG-1 glioma cell viability, MIPE5.0 library, CellTiter-Glo luminescence, qHTS (AID 1347067; cut-off not given, nearly all actives have AC50 up to about 26 µM;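 note: cells exposed to compound for 48 hours before readout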); settings: JHH-DIPG-1 glioma viability, CellTiter-Glo ATP luminescence
[8] = SU-DIPG-XXV glioma cell viability, MIPE5.0 library, qHTS (AID 1347068; cut-off not given, nearly all actives have IC50 up to about 30 µM)
[9] = modifiers of HSF1 nuclear foci, imaging, Selleck Cancer Library (AID 1347162; in the data active = plate-normalised HSF1 focus index below about 0.46); settings: human cells, at 10 µM; SSMD: measured here: HSF1 foci SSMD mean; cell count: measured here: cell number; plate-normalised HSF1 focus index: stronger effect = lower value
[10] = ovarian cancer cell viability with rucaparib, profiling panel, oncology-focused library, rucaparib conditional (AID 1508598); settings: patient-derived ovarian cancer cells, CellTiter-Glo viability, 144 h, stronger effect = lower value
[11] = kinase inhibitors against Plasmodium liver-stage infection, cell-based, known kinase inhibitor set, luminescence, hepatoma host viability (AID 624392; call rule not given here;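 note: infected cells incubated roughly two days before readout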); settings: Plasmodium liver stage in hepatoma cells, luciferase luminescence, concentration not given here; liver cell % of control: measured here: host liver cell viability; parasite % of control: stronger effect = lower value

O=[N+]([O-])c1ccc(Nc2ccccc2-c2ccccc2)c2nonc12
inactive: outcome [1] | outcome [2] | outcome [3]
active: AC50 [4] 23.5 µM | AC50 [5] 18.6 µM | AC50 [6] 20.9 µM | AC50 [7] 23.5 µM

COc1ccc(Cc2ccc(NC(N)=O)cc2)cc1-c1cccc(Cl)c1
inactive: outcome [1] | outcome [2] | outcome [3] | outcome [4] | outcome [5] | outcome [6] | outcome [7]

O=C(NCCCCN1CCOCC1)c1cc2ccccc2o1
inactive: outcome [1] | outcome [2] | outcome [3] | outcome [4] | outcome [5] | outcome [6] | outcome [8]
active: AC50 [7] 23.5 µM

CCOc1cc2ncc(C#N)c(Nc3ccc(F)c(Cl)c3)c2cc1NC(=O)/C=C/CN(C)C
3.17: SSMD [9]
active: AC50 [2] 7.43 µM | AC50 [3] 0.833 µM | AC50 [4] 5.9 µM | AC50 [5] 0.934 µM | AC50 [7] 9.34 µM | viability ([10]; at 0.0195 µM, OCI-P5x cells, with rucaparib 20 µM, 100% = cells with rucaparib alone) 67.4% | viability ([10]; at 0.0195 µM, OCI-P5x cells, without rucaparib) 81.4% | viability ([10]; at 0.0781 µM, OCI-C5x cells, with rucaparib 10 µM, 100% = cells with rucaparib alone) 89.4% | viability ([10]; at 0.313 µM, OCI-C5x cells, with rucaparib 10 µM, 100% = cells with rucaparib alone) 33.8% | viability ([10]; at 0.313 µM, OCI-C5x cells, without rucaparib) 83.6% | viability ([10]; at 0.313 µM, OCI-P5x cells, with rucaparib 20 µM, 100% = cells with rucaparib alone) 87.8% | viability ([10]; at 1.25 µM, OCI-C5x cells, with rucaparib 10 µM, 100% = cells with rucaparib alone) 17.6% | viability ([10]; at 1.25 µM, OCI-C5x cells, without rucaparib) 47.6% | viability ([10]; at 1.25 µM, OCI-P5x cells, with rucaparib 20 µM, 100% = cells with rucaparib alone) 66.1% | viability ([10]; at 1.25 µM, OCI-P5x cells, without rucaparib) 91.8% | viability ([10]; at 5 µM, OCI-C5x cells, with rucaparib 10 µM, 100% = cells with rucaparib alone) 1.66% | viability ([10]; at 5 µM, OCI-C5x cells, without rucaparib) 3.35% | viability ([10]; at 5 µM, OCI-P5x cells, with rucaparib 20 µM, 100% = cells with rucaparib alone) 1.19% | viability ([10]; at 5 µM, OCI-P5x cells, without rucaparib) 1.58%
inactive: outcome [1] | plate-normalised HSF1 focus index [9] 1.19 | viability ([10]; at 0.000305 µM, OCI-C5x cells, with rucaparib 10 µM, 100% = cells with rucaparib alone) 117% | viability ([10]; at 0.000305 µM, OCI-C5x cells, without rucaparib) 129% | viability ([10]; at 0.000305 µM, OCI-P5x cells, with rucaparib 20 µM, 100% = cells with rucaparib alone) 106% | viability ([10]; at 0.000305 µM, OCI-P5x cells, without rucaparib) 117% | viability ([10]; at 0.00122 µM, OCI-C5x cells, with rucaparib 10 µM, 100% = cells with rucaparib alone) 115% | viability ([10]; at 0.00122 µM, OCI-C5x cells, without rucaparib) 115% | viability ([10]; at 0.00122 µM, OCI-P5x cells, with rucaparib 20 µM, 100% = cells with rucaparib alone) 105% | viability ([10]; at 0.00122 µM, OCI-P5x cells, without rucaparib) 119% | viability ([10]; at 0.00488 µM, OCI-C5x cells, with rucaparib 10 µM, 100% = cells with rucaparib alone) 105% | viability ([10]; at 0.00488 µM, OCI-C5x cells, without rucaparib) 126% | viability ([10]; at 0.00488 µM, OCI-P5x cells, with rucaparib 20 µM, 100% = cells with rucaparib alone) 112% | viability ([10]; at 0.00488 µM, OCI-P5x cells, without rucaparib) 121% | viability ([10]; at 0.0195 µM, OCI-C5x cells, with rucaparib 10 µM, 100% = cells with rucaparib alone) 104% | viability ([10]; at 0.0195 µM, OCI-C5x cells, without rucaparib) 122% | viability ([10]; at 0.0781 µM, OCI-C5x cells, without rucaparib) 103% | viability ([10]; at 0.0781 µM, OCI-P5x cells, with rucaparib 20 µM, 100% = cells with rucaparib alone) 104% | viability ([10]; at 0.0781 µM, OCI-P5x cells, without rucaparib) 117% | viability ([10]; at 0.313 µM, OCI-P5x cells, without rucaparib) 103%
7120: cell count [9]

CCOC(=O)[C@@H](N)CCC(=O)N[C@@H](CSCc1ccccc1)C(=O)N[C@@H](C(=O)OCC)c1ccccc1
active: AC50 [4] 18.6 µM | AC50 [5] 26.3 µM | AC50 [7] 23.5 µM
inactive: outcome [1] | outcome [2] | outcome [3] | outcome [8]

CO[C@H]1/C=C/O[C@@]2(C)Oc3c(C)c(O)c4c(O)c(c5c(c4c3C2=O)=NC2(CCN(CC(C)C)CC2)N=5)NC(=O)/C(C)=C/C=C/[C@H](C)[C@H](O)[C@@H](C)[C@@H](O)[C@@H](C)[C@H](OC(C)=O)[C@@H]1C
inactive: outcome [1] | outcome [2] | outcome [3] | outcome [4]

O=C(NCc1ccncc1)C12C[C@H]3C[C@@H](C1)CC(c1ccc(Cl)cc1)(C3)C2
active: AC50 [1] 14.8 µM

O=C(O)c1ccc(-c2cc3cccnc3c(-c3ccc4nonc4c3)n2)cc1
inactive: outcome [1]
active: AC50 [2] 20.9 µM | AC50 [3] 26.4 µM

CCNc1cc(NC2CCC(O)CC2)nc(Nc2ccc3c(ccn3Cc3ccccc3)c2)n1 (stereo unspecified)
active: AC50 [2] 26.4 µM | AC50 [3] 18.7 µM | AC50 [4] 23.5 µM | AC50 [5] 16.6 µM | AC50 [7] 23.5 µM
inactive: parasite % of control [11] 33.8% | outcome [1]
83.4%: liver cell % of control [11]
